Experimental data: PubChem BioAssay (NCI)
Compounds without any hit were thinned out: in the full panel of roughly 83,000, 20% have a hit.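 How to read the values: 0–100, growth inhibition (40 = 60% inhibited); 0, no net growth; -100 to 0, cell death (-40 = 40% of starting cells died; -100 = all dead).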 Unmarked numbers belong to inactive results. Activity calls are given as the source filed them. The calls were made as follows: active = growth percent below 10; inactive = the rest.

Assays:
Experiment in all cases: NCI-60 one-dose screen, 48 h (100 = growth as untreated, 0 = no growth, -100 = all killed)
Conditions in all cases: 10 µM unless noted
T-47D breast = tested on: T-47D breast
BT-549 breast = tested on: BT-549 breast
MDA-MB-435 melanoma = tested on: MDA-MB-435 melanoma
SW-620 colon = tested on: SW-620 colon
MCF7 breast = tested on: MCF7 breast
HCT-116 colon = tested on: HCT-116 colon
HCC-2998 colon = tested on: HCC-2998 colon
KM12 colon = tested on: KM12 colon

Compound	growth (T-47D breast)	growth (BT-549 breast)	growth (MDA-MB-435 melanoma)	growth (SW-620 colon)	growth (MCF7 breast)	growth (HCT-116 colon)	growth (HCC-2998 colon)	growth (KM12 colon)
Brc1ccsc1Br	95.4%	102%	113%	111%	103%	105%	105%	111%
O=C1SCN(Cc2ccccc2)CN1Cc1ccccc1	52.2%	131%	73.3%	34.3%	22.1%	70.5%	115%	32.4%
Clc1cc2nc(-c3ccccc3)c(-c3ccccc3)nc2cc1Cl	76.6%	118%	108%	89.7%	78.1%	84.8%	94.1%	92%
COC(=O)c1ccc2c(c1)nc(-c1cc3ccccc3[nH]c1=O)n2-c1cc(C(C)(C)C)[nH]n1	59.3%	54.6%	46.4%	61.8%	58.1%	51.1%	-10.1% (active)	44.3%
COc1ccc2c(c1)OC1=C(C(=O)OC1)C2c1cc(OC)c2c(c1)OCCO2 (stereo unspecified)	60.2%	24.6%	-18.1% (active)	24.6%	10.3%	4.09% (active)	23%	2.33% (active)
COc1ccc(NC(=O)Cn2c(=O)sc3c(-c4ccc(Cl)cc4)cc(-c4ccc(Cl)cc4)nc32)cc1	79.9%	87.6%	102%	99.6%	89.2%	88.1%	104%	99.7%
CCCCCCCCN(CCCCCCCC)C(=O)CCl	89.7%	98.5%	108%	104%	99.6%	90.8%	103%	112%
c1cn2cc(-c3ccc4ncn(C5CCCCC5)c4c3)nc(-c3ccc4c(c3)ncn4C3CCCCC3)c2n1	-17.7% (active)	-48.9% (active)	-73% (active)	-3.82% (active)	-3.78% (active)	-61.4% (active)	-93.4% (active)	-61.1% (active)
COc1cc(C2CC(c3ccccc3)=NN2C=O)ccc1Oc1nc2c(c(=O)n(C)c(=O)n2C)n1C (stereo unspecified)	69.7%	95.7%	56.8%	97.9%	72.3%	79.9%	77.6%	74.7%
CCOC(=O)CCN(CCC(=O)OCC)c1ccccc1	95.7%	97.9%	124%	103%	101%	95.4%	119%	93.5%
O=C(Nc1cccc(Cl)c1)Nc1ccccc1Cl	81.5%	99.2%	92.2%	89.5%	77.8%	90%	99.8%	89.9%
Cc1ccc(NC(=O)c2cc(NCc3cc(O)ccc3O)ccc2O)cc1	75.6%	63.8%	106%	106%	75.7%	97%	106%	91%
CNC(=O)c1c(NC(=O)c2cccc(C(F)(F)F)c2)sc2c1CCC(=O)C2	-32.8% (active)	-14.8% (active)	4.37% (active)	-17.8% (active)	0.296% (active)	0.607% (active)	-33.3% (active)	-12.9% (active)
C=C1C(=O)O[C@H]2[C@H]1CC/C(COC(=O)NCc1cccc(OC)c1)=C\CC[C@@]1(C)O[C@@H]21	11.9%	16.6%	45.5%	-35.4% (active)	8.22% (active)	-70.9% (active)	81.6%	88%
COc1cc(/C=N/NC(=O)Cn2c(-c3ccc(C)o3)nc3ccccc32)ccc1OCc1ccccc1	69.2%	92%	96.9%	89.9%	76.2%	71.9%	103%	85.1%
CN(C)CCCN1c2ccccc2CCc2ccccc21	91.8%	95.8%	102%	111%	80.5%	96.6%	99.7%	103%

Compound	growth (T-47D breast)	growth (BT-549 breast)	growth (MDA-MB-435 melanoma)	growth (SW-620 colon)	growth (MCF7 breast)	growth (HCT-116 colon)	growth (HCC-2998 colon)	growth (KM12 colon)
NS(=O)(=O)c1ccc(CCn2c(SCC(=O)N/N=C/c3cc4ccccc4[nH]3)nc3ccccc3c2=O)cc1	45.2%	74.3%	45.9%	71.9%	37.7%	29.6%	88%	50%
Cc1ccc(C(CN(C)C)C(=O)c2ccccc2)cc1 (stereo unspecified)	33%	-4.79% (active)	18.2%	-53.8% (active)	-0.801% (active)	-86.4% (active)	101%	33.9%
O=c1c2cc(Br)cc(Br)c2nc(-c2ccc(Cl)cc2)n1/N=C\c1ccccc1F	69.7%	88.3%	81.2%	82.5%	56.1%	32.8%	85.4%	72.2%
COc1cc(C2CC(c3ccc(Cl)cc3)=NN2C=O)ccc1Oc1ccnc2cc(Cl)ccc12 (stereo unspecified)	56.4%	94.7%	73.3%	84.5%	53.4%	49.2%	72.8%	76.2%
CCOC(=O)C1C(=O)C=C(c2cc(OC)c(OC)c(OC)c2)CC1c1sc(N(C)Cc2ccccc2)nc1Cl (stereo unspecified)	66.6%	92.1%	95.1%	95.7%	77.4%	72.6%	105%	93.6%
COc1ccc(-c2cnnn2-c2nonc2-n2cccc2)cc1	44.8%	47.6%	-44.1% (active)	19.1%	14.5%	8.3% (active)	6.73% (active)	3.78% (active)
CC(C)(CCc1ccccn1)C(=O)CCCc1ccccn1	95.2%	105%	109%	106%	98.6%	93.9%	107%	106%
C=C1C(=O)O[C@H]2[C@H]1CC/C(COC(=O)N[C@@H](Cc1c[nH]c3ccccc13)C(=O)OC)=C\CC[C@@]1(C)O[C@@H]21	-16.9% (active)	45.3%	49.1%	-6.63% (active)	11.7%	-78% (active)	82.4%	74.6%
O=C(N/N=C/c1ccc([N+](=O)[O-])o1)c1ccc(O)cc1	44.2%	59.4%	-79.5% (active)	18.2%	26.1%	11.4%	62.9%	33%
O=C1C=CN2C(=O)CC=CC2[C@@H]1O (stereo partly specified)	90.4%	102%	124%	111%	96.5%	96.5%	114%	105%
O=C(/C=C/c1cn(-c2ccccc2)nc1-c1ccccc1)OCc1cn(-c2cccc([N+](=O)[O-])c2)nn1	78.2%	94.7%	94%	90.6%	86.8%	82.3%	96.7%	98.6%
O=C1c2cccc3cccc(c23)C(=O)N1CCCCCCCCCCN1C(=O)c2cccc3cccc(c23)C1=O	97.7%	114%	104%	104%	86.9%	117%	112%	109%
C#Cc1cccc(Nc2nc3cc([N+](=O)[O-])ccc3nc2Nc2ccc(O)cc2)c1	-0.313% (active)	27.7%	12.2%	-52.9% (active)	2.84% (active)	-11.9% (active)	5.14% (active)	-36.3% (active)
CC1CCCN(CCCCOc2ccc(-c3ccc(C#N)cc3)cc2)C1 (stereo unspecified)	79.1%	85.6%	99.4%	96.8%	86.4%	87.8%	86.6%	96.1%
CC(=O)Nc1ccc(/C=N/N2CCCCCC2)cc1	100%	91.5%	95.6%	100%	92.2%	99.5%	109%	97.8%
COc1ccc(-c2nc(SCCC(C)C)nc(Nc3ccc(C(=O)O)cc3)c2C#N)cc1	71.7%	82.6%	99.3%	101%	80.5%	84.4%	104%	86.3%
